# Compound activity (PubChem BioAssay)
# Rows were chosen to be rich in hits. Some 21% of all compounds tested hit in one or more screens of this group.
# Pf growth 96h: Primary qHTS for delayed death inhibitors of the malarial parasite plastid, 96 hour incubation | P. falciparum luciferase reporter growth, 96 h | Potency, µM (doses to about 28.7 µM), inactives show at the top dose activity change, negative = inhibition, usual class: inhibitors | hit rate 6.9% among 320,000 | AID 504834, 2011; also: potency is read from the fitted curve at half-maximal effect; % is scaled to controls: 0 for no effect and ±100 for the full control effect
#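 Readout is luminescence from an integrated firefly luciferase in P. falciparum. Red cells, 2% hematocrit and 0.05% parasitemia final, were cultured with compound through two parasite generations (96 hours) at 37 C, 5% CO2.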
# Shiga inhibitor: A qHTS for Small Molecule Inhibitors of Shiga Toxin. Vero cells, Shiga toxin protein synthesis inhibition reporter. inhibition, % at 38.7 µM. hit rate 9.2% among 290,000. AID 2315, 2010; in the data active = inhibition mostly above about 28%, no sharp cut-off; inactive = mostly below about 43%; also: 0% is about no effect
# NS1 inh: qHTS Assay for Inhibitors of Influenza NS1 Protein Function; Potency, µM (top dose mostly 46.1 µM), without a hit: at the highest dose activity, positive = more growth; hit rate 0.4% among 270,000; AID 2326, 2010; calls by dose curve; also: potency is read from the fitted curve at half-maximal effect; actives are rising curves; nearly all actives have a fitted effect of over 50% in size
#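 Recovery from NS1-induced slow growth read by OD600 in budding yeast switched to galactose assay medium (pH 6.0, -URA) at 1:100 dilution. Compound 23 nl per well; the matching strain lacking NS1 serves as control.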
# FBPA Giardia inh: qHTS Assay for Inhibitors of Fructose-1,6-bisphosphate Aldolase from Giardia Lamblia | AID 2451, 2010 | Potency, µM (highest dose often 59.6 µM), inactives show at the top dose activity, negative = inhibition, actives largely listed as inhibitors | hit rate 0.71% among 290,000 | purified Giardia FBPA; also: potency is read from the fitted curve at half-maximal effect; % is scaled to controls: 0 for no effect and ±100 for the full control effect; nearly all actives have a fitted effect of over 55% in size
# Target sequence (A8B2U2 whole entry, looked up): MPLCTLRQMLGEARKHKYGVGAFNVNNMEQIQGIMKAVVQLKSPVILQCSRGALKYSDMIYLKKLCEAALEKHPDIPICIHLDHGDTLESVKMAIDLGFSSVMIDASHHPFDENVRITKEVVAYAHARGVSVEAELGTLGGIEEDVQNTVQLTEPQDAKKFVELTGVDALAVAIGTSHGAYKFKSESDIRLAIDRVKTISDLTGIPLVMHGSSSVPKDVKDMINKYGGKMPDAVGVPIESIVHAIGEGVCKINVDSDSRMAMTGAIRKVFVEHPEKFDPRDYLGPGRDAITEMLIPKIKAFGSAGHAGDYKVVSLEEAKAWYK
#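 40 nM FBPA preincubated 10 min at RT with compound (up to 57.5 uM final), then substrate plus GAPDH/TPI/NAD/arsenate coupling and diaphorase/resazurin added. Fluorescence read after 20 min at RT, 525/598 nm.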
# CHX counter: Cycloheximide Counterscreen for Small Molecule Inhibitors of Shiga Toxin; cell reporter, cycloheximide protein synthesis inhibition counterscreen; max response, %; hit rate 12% among 300,000; in the data active = max response mostly above about 13%, no sharp cut-off; inactive = mostly below about 14%; also: read at 38.3 µM for the half of the compounds with a filed dose; 0% is about no effect
# Pf growth 48h: Primary qHTS for delayed death inhibitors of the malarial parasite plastid, 48 hour incubation; P. falciparum luciferase growth in erythrocytes, 48 h; Potency, µM (highest dose often 28.7 µM), for inactives: at the highest dose activity change, negative = inhibition, usual class: inhibitors; hit rate 5.9% among 310,000; AID 504832, 2011; also: potency is read from the fitted curve at half-maximal effect; % is scaled to controls: 0 for no effect and ±100 for the full control effect
#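 Cell-based growth assay: transgenic P. falciparum expressing firefly luciferase, cultured in red cells within RPMI 1640 containing 0.5% w/v Albumax, 24 mM bicarbonate and gentamycin. A drop in luciferase activity indicates inhibition.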
# The depositor's hits bear a star; i = inactive; u = inconclusive; x = no result shown; + = active, no number. Unless noted, calls follow the shape of the dose curve; as a rule, active = well fitted curve in the direction sought with a large enough effect; inconclusive = small, poorly fitted or top-dose-only effect, or another doubt; inactive = no such curve, though single readings can be large; an effect the other way counts as inactive or inconclusive.
SMILES,Pf growth 96h,Shiga inhibitor,NS1 inh,FBPA Giardia inh,CHX counter,Pf growth 48h
O=C(O)CCCC(=O)Nc1cccc([N+](=O)[O-])c1,50%,-9,8%,13%,-8,147%
CSc1ccc(CNC(=O)Cc2ccc(NC(=O)C3=C(C)OCCS3)cc2)cc1,u,55*,6%,1%,24*,125%
O=C(CCN1CCOCC1)Nc1ccc(Cl)cc1,-25%,6,-23%,u,1,-1%
CCCCCn1c(N)c(-c2nc3ccccc3s2)c2c([N+](=O)[O-])nn(C)c(=O)c21,5.2µM*,-34,5%,3%,11,u
S=C(NCC1CCCO1)Nc1ccc(Cl)cc1Cl (stereo unspecified),u,143*,9%,0%,46*,77%
Cc1cc(OCCOCCN2CCCC2)ccc1C(C)C,10µM*,-12,0%,-3%,1,u
Cc1cc(C)n(C(=O)c2cc(F)c(F)cc2C)n1,8%,70*,3%,4%,25*,11%
Cc1ccc(C(C(=O)NC2CCCCC2)N(Cc2cccnc2)C(=O)c2csnn2)cc1 (stereo unspecified),-15%,2,1%,-1%,-7,-25%
COc1ccc2nc(C)cc(NCc3ccc(F)cc3)c2c1,2.6µM*,-5,-14%,-24%,5,u
CC1(c2cc([N+](=O)[O-])cc([N+](=O)[O-])c2)CC(C)(C)N(C(=O)c2ccccc2)c2ccccc21 (stereo unspecified),4%,-8,15%,1%,-4,2.3µM*
CC(C)(C)OC(=O)N1CCC(c2c(C(=O)NCC3CCN(C4CCCC4)C3)cnn2-c2ccc(F)cc2)CC1 (stereo unspecified),-10%,-13,3%,-22%,1,2.6µM*
Cc1ccc(NC(=S)/C(=C(\[O-])c2ccc(F)cc2)[n+]2ccccc2)cc1,0%,36,x,-13%,21*,2%
Cc1nn(-c2ccccc2)c2c1C(c1ccc(O)c(O)c1)N1C(=N2)C(Nc2ccccc2)=Nc2ccccc21 (stereo unspecified),10µM*,-9,u,-11%,-1,10µM*
NC(N)=N/N=C\c1ccc(C2CCNCC2)cc1,x,x,-1%,x,x,x
Cc1ccc(C)c(NC(=S)/C(=C(\[O-])c2ccc(OC(F)F)cc2)[n+]2ccccc2)c1,u,-11,x,-27%,10,u
COc1ccc2c(c1OC)C(=O)N1N=C(c3ccccc3)CC21 (stereo unspecified),u,31,-19%,0%,18*,4.1µM*
CC(C)(CC(=O)Nc1ccccc1)C(=O)O,x,x,-1%,x,x,x
CN1CCN(c2nc(-c3ccccc3)ncc2S(=O)(=O)c2ccccc2)CC1,u,7,-2%,6%,-4,u
C=CCNc1nc(Nc2ccc([N+](=O)[O-])cc2)nc(OC)n1,155%,37,x,-10%,8,u
C=C(C)CCC(C)N1CCC(n2nccc2NC(=O)CCCc2ccccc2)CC1 (stereo unspecified),-5%,14,-8%,x,6,u
O=c1cc(-c2ccc(O)cc2)oc2cc(O)cc(O)c12,x,x,-3%,u,x,x
O=c1cnc2cnc(Oc3ccccc3)nc2n1C[C@H]1CCCO1,x,x,x,0%,x,x
O=C(OCC(=O)N1CCCCCC1)c1cccs1,20%,84*,-15%,2%,38*,6%
CC(NC(=O)Cn1cc2c(n1)CCCCC2)c1ccccc1 (stereo unspecified),-28%,-1,0%,1%,-2,-20%
Cc1cc(C)c2c(N)c(C(=O)N/N=C/c3cccnc3)sc2n1,-3%,43,-10%,0%,43*,8%
SMILES,Pf growth 96h,Shiga inhibitor,NS1 inh,FBPA Giardia inh,CHX counter,Pf growth 48h
C[C@H](NC(=O)c1[nH]cnc1C(=O)Nc1ccc(CNC(=O)OC(C)(C)C)cc1)C(=O)OCc1ccccc1,30%,-8,-35%,-12%,-3,9.3µM*
N#C/C(C(=O)N1CCCCC1)=C1/N=C(N)c2ccccc21,34%,37,3%,4%,16*,26%
CN(CC(=O)Nc1ccc(Cl)cc1F)C1CCS(=O)(=O)C1 (stereo unspecified),17%,x,x,x,x,1%
COC(=O)C(Nc1ccccc1Cl)(c1cc(C)c(O)c(C)c1)C(F)(F)F (stereo unspecified),x,4,-71%,-4%,-2,9.3µM*
CSc1nsc(SC)c1NC(=O)OCc1ccccc1,u,45,-33%,x,22*,6%
Fc1ccccc1CNCCc1ccc2c(c1)OCO2,15%,23,0%,u,3,30%
CC(C)n1c(C(F)(F)F)nc2cc(C(=O)N3CCCCC3)ccc21,-6%,-2,-14%,-4%,4,u
O=C(Nc1ccc(C(F)(F)F)cc1)c1ccccc1Br,-13%,108*,x,-7%,49*,82%
CN(Cc1ccc(F)cc1)Cc1nc(-c2cnccn2)no1,8%,37,2%,2%,6,4%
O=C(COc1ccccc1Cl)NCc1ccccc1,u,54*,-2%,0%,31*,24%
COc1ccc(CNC(=O)c2ccc(NC(=O)C3CCCO3)cc2)cc1 (stereo unspecified),23%,26*,0%,10%,9,23%
O=C(NCc1csc(-c2cccs2)n1)Nc1ccc(F)cc1F,-8%,21,-1%,0%,7,-1%
CC1=C(n2nnc([N+](=O)[O-])n2)C(c2cccnc2)C(C#N)=C(N)O1 (stereo unspecified),u,5,7%,5µM*,6,13µM*
O=C1OC(c2ccccc2)=C/C1=C/N1CCOCC1,u,63*,3%,-17%,17*,159%
Cc1cc(=O)[nH]c(N/N=C/c2ccc(Br)s2)n1,u,29,-6%,-1%,27*,9%
CC(C)C[C@@H](CO)N1CCN(CCc2ccccc2)CCC1=O,37%,3,-14%,-5%,-3,13%
CN(C)CCCOC(=O)c1cc2ccccc2o1,u,-3,5%,-9%,1,2.6µM*
Cc1ccc(N2CC(O)=C(c3ccccc3)C2=N)cc1,60%,24,x,9%,18*,23%
O=C(NCC1CCCO1)Nc1ccc(Cl)cc1 (stereo unspecified),x,74*,9%,2%,44*,62%
CCN(C(=O)COC(=O)CCCOc1ccccc1)c1c(N)n(Cc2ccccc2)c(=O)[nH]c1=O,-1%,x,x,x,x,u
